Drawing on PubChem BioAssay AID1745853 (National Center for Advancing Translational Sciences (NCATS), 2022), this text covers activity change, negative = inhibition for 15 molecules.

Assay in all cases: Primary Screen for Target Class Profiling of Small Molecule Inhibitors of Methyltransferases
The target of assay [1] is Catechol O-methyltransferase (Homo sapiens) (UniProt P21964). Particulars: purified enzyme, MTase-Glo SAH luminescence; activity change, negative = inhibition: at 40 µM, stronger effect = lower value; outcome: 40 uM. From the text: (§1) PI: Matthew D. Hall Ph.D. and Quinlin M. Hanson Ph.D.
(§2) National Center for Advancing Translational Sciences (NCATS)
(§3) National Institute of Health (NIH), Rockville, MD
(§4) Target class profiling (TCP) is a chemical biology approach amenable to investigating understudied biological targets. TCP is achieved by developing a generalizable assay platform and applying it to screen a curated set of compound libraries against representative members of a target class. Small molecule methyltransferases (SMMTase) are a subclass of methyltransferase that act on metabolites to modulate signaling pathways, metabolize xenobiotics, or balance the available methyl pool. We screened four curated libraries totaling 27,574 unique compounds against the SMMTases nicotinamide N-methyltransferase (NNMT), phenylethanolamine N-methyltransferase (PNMT), histamine N-methyltransferase (HNMT), glycine N-methyltransferase (GNMT), catechol O-methyltransferase (COMT), and guanidinoacetate N-methyltransferase (GAMT). The data generated by this TCP can be leveraged for informed tool molecule development. For example, in the associated publication we identified a chemotype of HNMT-selective inhibitors. Additionally, we identified a putative SMMTase-selective inhibitor with potential as a tool molecule for studying broader methyltransferase biology.
(§5) High-through put screening assays were developed at the National Center for Advancing Translational Science (NCATS) for the enzymes NNMT, PNMT, HNMT, GNMT, COMT, and GAMT. Enzymatic activity was measured as a function of SAM cofactor conversion using the MTase Glo kit (Promega) for all enzymes. All assays were performed in 1536-well format with substrates and SAM concentrations at KM values. Enzyme concentration and assay timing were optimized for 10-20% SAM conversion. Initial screening of 27,574 compounds was done as single-point assays using the highest compound concentration (40 uM). […] These compounds were replated in 11-point dose response and assayed against NNMT, PNMT, HNMT, GNMT, COMT, GAMT, and a counter-assay. The IC50 and efficacy (maximal response) values were determined for each dose-response curve. These values are also accounted for in the area under the curve (AUC) values.
(§6) PROTOCOL TABLE (as described by Inglese J, Shamu CE and Guy RK. 2007)
(§7) SEQUENCE No. (e.g., 1, 2, 3, etc.); […] (e.g., Cells, Incubation, Reagent, etc.); VALUE; DESCRIPTION.
(§8) 1; Reagent; 2 uL; SMMTase Enzyme (2x) in reaction buffer, columns 1- 48.
(§9) 2; Reagent; 1 uL; SAM (4x) in reaction buffer, columns 1-48.
(§10) 3; Controls; 23 nL; DMSO in column 4; sinefungin in DMSO (0 uM - 40 uM) in 7-point 1:2 dilution series (n = 2) in column 2.
(§11) 4; Compounds; 23 nL; Columns 5-48.
(§12) 5; Reagent; 1 uL; Substrate (4x) in reaction buffer, columns 2-48.
(§13) 6; Time; 20-30 min; Incubation.
(§14) 7; Reagent; 1 uL; MTase-Glo reagent (5X), columns 1-48.
(§15) 8; Time; 30 min; Incubation.
(§16) 9; Reagent; 5 uL; MTase-Glo Detection reagent, columns 1-48.
(§17) 10; Time; 30 min; Incubation, luminescence evolution.
(§18) 11; Detection; Luminescence; ViewLux uHTS Microplate Imager (PerkinElmer).
(§19) NOTES (numbers refer to Sequence numbers above)
(§20) 1, 2, 5. White Medium Binding Greiner 1536-well plates (Cat #789175-F, Greiner Bio-One, Monroe, NC); Reaction buffer: 50 mM Tris, pH 8.0, 3 mM MgCl2, 1 mM EDTA, 50 mM NaCl, 1 mM DTT, and 0.1 mg/mL BSA. Evaporation was prevented by covering assay plates with metal lids containing holes to allow gas diffusion.
(§21) 1. Six SMMTase were profiled: HNMT, GNMT, PNMT, COMT, NNMT, GAMT
(§22) 5. The corresponding substrate was used for each enzyme: HNMT - 5.3 uM Histamine; GNMT - >500 uM Glycine; PNMT - 16.2 uM Norephinephrine; COMT - 13.7 uM Norephinephrine; NNMT - 3.8 uM Nicotinamide; GAMT - 2.5 uM Guanidinoacetate.6, 8, 10. Room temperature
(§23) 6. Final reaction conditions: 10 nM COMT, 5 uM SAM, 15 uM norepinephrine, 50 mM Tris, pH 8.0, 3 mM MgCl2, 1 mM EDTA, 50 mM NaCl, 1 mM DTT, and 0.1 mg/mL BSA; refer to tables 2 and S1 for specific timing.
8. […]

In assay [2] the target is Glycine N-methyltransferase (Homo sapiens) (UniProt Q14749). Particulars: purified enzyme, MTase-Glo SAH luminescence; measured here: GNMT inhibition; at 40 µM; stronger effect = lower value.
Text: as §1, §2, §3, §4, §5, §6, §7, §8, §9, §10, §11, §12, §13, §14, §15, §16, §17, §18, §19, §20, §21, §22, §23
8. […]

In assay [3] the target is Guanidinoacetate N-methyltransferase (Homo sapiens) (UniProt Q14353). The conditions noted are these: purified enzyme, MTase-Glo SAH luminescence; measured here: GAMT inhibition; at 40 µM; stronger effect = lower value.
Text: as §1, §2, §3, §4, §5, §6, §7, §8, §9, §10, §11, §12, §13, §14, §15, §16, §17, §18, §19, §20, §21, §22, §23
8. […]

Assay [4] deals with Histamine N-methyltransferase (Homo sapiens) (UniProt P50135). Particulars: purified enzyme, MTase-Glo SAH luminescence; measured here: HNMT inhibition; at 40 µM; stronger effect = lower value.
Text: as §1, §2, §3, §4, §5, §6, §7, §8, §9, §10, §11, §12, §13, §14, §15, §16, §17, §18, §19, §20, §21, §22, §23
8. […]

Assay [5] has as its target Nicotinamide N-methyltransferase (Homo sapiens) (UniProt P40261). The conditions noted are these: purified enzyme, MTase-Glo SAH luminescence; measured here: NNMT inhibition; at 40 µM; stronger effect = lower value.
Text: as §1, §2, §3, §4, §5, §6, §7, §8, §9, §10, §11, §12, §13, §14, §15, §16, §17, §18, §19, §20, §21, §22, §23
8. […]

The target in assay [6] is Phenylethanolamine N-methyltransferase (Homo sapiens) (UniProt P11086). Particulars: purified enzyme, MTase-Glo SAH luminescence; measured here: PNMT inhibition; at 40 µM; stronger effect = lower value.
Text: as §1, §2, §3, §4, §5, §6, §7, §8, §9, §10, §11, §12, §13, §14, §15, §16, §17, §18, §19, §20, §21, §22, §23
8. […]

Values joined by “and” are separate entries in the source; they are usually repeats but may differ in a detail not shown here. Equal entries are not always repeated. In all, about 25,000 compounds went through this assay and about 970 (3.9%) were called active. Inconclusive results (about 8%) are left out. No rule for the calls is given here. Shown is part of a subset that was picked to be rich in actives.
% is scaled to controls: 0 for no effect and ±100 for the full control effect.

Sequence of Nicotinamide N-methyltransferase (Homo sapiens) (P40261 whole entry, looked up): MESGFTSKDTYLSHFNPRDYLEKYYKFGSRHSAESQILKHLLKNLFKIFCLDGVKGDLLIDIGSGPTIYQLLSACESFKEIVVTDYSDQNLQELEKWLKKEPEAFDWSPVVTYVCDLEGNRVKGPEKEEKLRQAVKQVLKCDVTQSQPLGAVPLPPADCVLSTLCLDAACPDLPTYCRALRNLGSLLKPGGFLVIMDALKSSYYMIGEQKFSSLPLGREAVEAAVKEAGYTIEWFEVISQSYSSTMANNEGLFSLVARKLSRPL
Sequence of Catechol O-methyltransferase (Homo sapiens) (P21964 whole entry, looked up): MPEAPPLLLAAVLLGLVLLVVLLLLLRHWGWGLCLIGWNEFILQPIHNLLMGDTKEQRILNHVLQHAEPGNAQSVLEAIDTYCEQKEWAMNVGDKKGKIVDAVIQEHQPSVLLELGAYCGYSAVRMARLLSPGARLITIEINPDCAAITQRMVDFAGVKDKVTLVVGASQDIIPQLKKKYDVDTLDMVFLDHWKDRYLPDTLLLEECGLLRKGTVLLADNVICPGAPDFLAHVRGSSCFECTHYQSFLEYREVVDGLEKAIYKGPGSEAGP
Sequence of Histamine N-methyltransferase (Homo sapiens) (P50135 whole entry, looked up): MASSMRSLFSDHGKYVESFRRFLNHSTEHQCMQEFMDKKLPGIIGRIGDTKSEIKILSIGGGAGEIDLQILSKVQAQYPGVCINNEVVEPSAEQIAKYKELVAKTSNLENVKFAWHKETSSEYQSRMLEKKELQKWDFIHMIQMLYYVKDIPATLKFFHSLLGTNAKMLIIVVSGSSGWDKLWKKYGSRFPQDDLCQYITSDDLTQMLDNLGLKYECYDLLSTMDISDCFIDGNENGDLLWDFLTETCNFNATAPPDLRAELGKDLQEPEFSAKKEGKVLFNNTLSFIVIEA
Sequence of Phenylethanolamine N-methyltransferase (Homo sapiens) (P11086 whole entry, looked up): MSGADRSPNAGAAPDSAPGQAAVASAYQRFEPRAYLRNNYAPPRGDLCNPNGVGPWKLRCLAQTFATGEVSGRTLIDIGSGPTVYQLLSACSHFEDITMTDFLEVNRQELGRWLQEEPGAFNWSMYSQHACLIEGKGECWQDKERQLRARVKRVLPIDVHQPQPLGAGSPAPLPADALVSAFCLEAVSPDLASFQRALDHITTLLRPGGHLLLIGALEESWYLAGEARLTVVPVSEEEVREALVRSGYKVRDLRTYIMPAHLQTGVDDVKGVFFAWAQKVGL
Sequence of Glycine N-methyltransferase (Homo sapiens) (Q14749 whole entry, looked up): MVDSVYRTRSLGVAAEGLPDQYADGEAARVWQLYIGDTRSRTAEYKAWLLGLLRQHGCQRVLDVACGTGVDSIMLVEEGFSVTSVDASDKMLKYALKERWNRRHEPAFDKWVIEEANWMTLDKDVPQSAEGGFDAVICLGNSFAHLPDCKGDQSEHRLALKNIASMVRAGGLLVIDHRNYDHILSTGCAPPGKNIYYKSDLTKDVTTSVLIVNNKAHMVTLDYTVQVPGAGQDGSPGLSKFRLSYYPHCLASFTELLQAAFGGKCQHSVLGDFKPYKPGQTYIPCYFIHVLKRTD

Take `CC(C)CCNC(=O)c1ccc2c(=O)nc3c(-c4ccc(Cl)cc4)n[nH]n3c2c1`: the activity change, negative = inhibition was -1.51% (inactive) in assay [1]; -1.88% in assay [2]; 4.17% in assay [3]; -4.65% in assay [4]; 0.687% in assay [5]; -0.404% in assay [6].

Regarding `Cn1c(=O)n(C)c2cc(Nc3nc4ccccc4nc3NS(=O)(=O)c3ccc(Cl)cc3)ccc21`, the activity change, negative = inhibition in assay [1] is 3.8% (inactive); in assay [2], 7.68%; in assay [3], -3.35%; in assay [4] it was -4.47%; in assay [5], 0.13%; in assay [6], -6.48%.

Take `C/C=C\NC(=O)C1NC(=O)C(CC(N)=O)NC(=O)C(NC(=O)C(=O)C(C)CC)Cc2ccc(O)c(c2)-c2cccc3c2NC(=O)C3(O)C1O` (stereo not given): the activity change, negative = inhibition in assay [1] is -7.46% (inactive); in assay [2], -2.05%; in assay [3], -15.1%; in assay [4], -0.643%; in assay [5] it was -26.2%; in assay [6], -2.58%.

On to `CC(=O)N(C1CCOCC1)C1CCN(S(=O)(=O)c2ccc3c(c2)OCCO3)CC1`, for which the activity change, negative = inhibition in assay [1] is 14.5% (inactive); in assay [2], 6.17%; in assay [3], 0%; in assay [4] it was 15.9%; in assay [5], 5.83%; in assay [6], 10%.

`Cc1cc(Nc2cc(CN3CCOCC3)c3nc(C)c(Cc4ccc(Cl)cc4F)n3n2)n[nH]1`: the activity change, negative = inhibition in assay [1] is -59.4% (active) and -59.9% (active); in assay [2], -74.4% and -69.1%; in assay [3], -49%; in assay [4], -62.1% and -80.8%; in assay [5], -98.7% and -69.4%; in assay [6], -114% and -64.4%.

On to `COc1ccc(-c2nc3ccncc3[nH]2)cc1`, for which the activity change, negative = inhibition in assay [1] was -149% (active); in assay [2] it was -99.2%; in assay [3], -103%; in assay [4], -91.6%; in assay [5] it was -110%; in assay [6], -145%.

For `Cc1cccc(NC(=O)CSc2nnc3n(CC(C)C)c(=O)c4ccc(C(=O)NC(C)C)cc4n23)c1`, the activity change, negative = inhibition in assay [1] is 2.32% (inactive); in assay [2], 0.335%; in assay [3], 4.37%; in assay [4], 4.71%; in assay [5], -3.04%; in assay [6] it was 1.77%.

As to `CCOC(=O)c1cc2n(n1)CC(C)(C(=O)NCc1ccccc1)N(CCCc1ccccc1)C2=O` (stereo not given), the activity change, negative = inhibition in assay [1] is -0.428% (inactive); in assay [2], 1.98%; in assay [3], 0%; in assay [4], 4.53%; in assay [5], -4.41%; in assay [6], 0.451%.

For `COc1ccccc1CCN1C(=O)c2ccc(-c3ccco3)n2CC1(C)C(=O)NC1CCCCCC1` (stereo not given), the activity change, negative = inhibition was -0.859% (inactive) in assay [1]; -4.07% in assay [2]; 0% in assay [3]; -1.27% in assay [4]; -3.86% in assay [5]; -2.83% in assay [6].

In the case of `CCCc1sc(NC(=O)C[C@H]2NC(=O)c3ccccc3NC2=O)nc1C(=O)OC`, the activity change, negative = inhibition in assay [1] is -0.596% (active); in assay [2], -52%; in assay [3] it was 0.55%; in assay [4], -1.11%; in assay [5] it was -24.7%; in assay [6], -7.16%.

Regarding `CCCn1c(=O)c2cc(Cl)ccc2n2c(SCC(=O)Nc3ccc(Cl)cc3)nnc12`, the activity change, negative = inhibition in assay [1] is -0.206% (inactive); in assay [2] it was -6.08%; in assay [3], 4.35%; in assay [4] it was 1.24%; in assay [5], -3.29%; in assay [6] it was 1.76%.

On to `CC(C)(C)c1ccc(C(=O)Nc2cc(Cl)c(Br)cc2C(=O)O)cc1`, for which the activity change, negative = inhibition in assay [1] is -7.23% (active); in assay [2] it was -49.9%; in assay [3], -17.8%; in assay [4], -39.8%; in assay [5], -69%; in assay [6], -27.1%.

Consider `C[C@@H]1CC[C@]2(C(=O)O[C@@H]3O[C@H](CO)[C@@H](O)[C@H](O)[C@H]3O)CC[C@]3(C)C(=CCC4[C@@]5(C)C[C@@H](O)[C@H](O)[C@](C)(C(=O)O)C5CC[C@]43C)[C@@H]2[C@]1(C)O` (stereo not given in full), for which the activity change, negative = inhibition in assay [1] is 4.37% (inactive); in assay [2], 6.36%; in assay [3], 4.44%; in assay [4] it was 15.1%; in assay [5], -9.25%; in assay [6], 7.5%.

With `CCOc1ccc(N2C(=O)c3cc(-c4ccc(OC)cc4)nn3CC2(C)C(=O)NCc2ccccc2OC)cc1` (stereo not given), the activity change, negative = inhibition in assay [1] is 4.86% (inactive); in assay [2], 7.45%; in assay [3] it was 4.82%; in assay [4], 9.26%; in assay [5], 5.96%; in assay [6], 0.163%.

Turning to `CCOC(=O)CC1(NC(=O)N2CCn3cccc3C2Cc2ccccc2)CCCCC1` (stereo not given), the activity change, negative = inhibition in assay [1] is -25% (inactive); in assay [2], -7.26%; in assay [3] it was -5.73%; in assay [4] it was -9.85%; in assay [5] it was -17.7%; in assay [6], -40.7%.
